Records with an inconclusive call do not appear. Activity calls are given as the source filed them. Unless noted, calls come from the whole dose curve; as a rule, active = well fitted curve in the direction sought with a large enough effect in the repeat runs; inconclusive = weak or mixed curves; inactive = no such curve, though single readings can be large; an effect the other way counts as inactive or inconclusive.
Legend:
[1] = qHTS assay to identify small molecule agonists of the peroxisome proliferator-activated receptor delta (PPARd) signaling pathway - cell viability counter screen (AID 743211); note: nearly all actives have a fitted effect of over 55% in size
Method in brief: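 Luminescent ATP viability assay (CellTiter-Glo, 30 min RT) in UAS-bla HEK293H cells carrying the PPAR delta reporter construct, 3000 cells/well, after a 17 h compound treatment at 37 C.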

[2] = biological target: Peroxisome proliferator-activated receptor delta (Homo sapiens) (UniProt Q03181); assay: qHTS assay to identify small molecule agonists of the peroxisome proliferator-activated receptor delta (PPARd) signaling pathway (AID 743212; calls by dose curve)
Sequence of Peroxisome proliferator-activated receptor delta (Homo sapiens) (Q03181 whole entry, looked up): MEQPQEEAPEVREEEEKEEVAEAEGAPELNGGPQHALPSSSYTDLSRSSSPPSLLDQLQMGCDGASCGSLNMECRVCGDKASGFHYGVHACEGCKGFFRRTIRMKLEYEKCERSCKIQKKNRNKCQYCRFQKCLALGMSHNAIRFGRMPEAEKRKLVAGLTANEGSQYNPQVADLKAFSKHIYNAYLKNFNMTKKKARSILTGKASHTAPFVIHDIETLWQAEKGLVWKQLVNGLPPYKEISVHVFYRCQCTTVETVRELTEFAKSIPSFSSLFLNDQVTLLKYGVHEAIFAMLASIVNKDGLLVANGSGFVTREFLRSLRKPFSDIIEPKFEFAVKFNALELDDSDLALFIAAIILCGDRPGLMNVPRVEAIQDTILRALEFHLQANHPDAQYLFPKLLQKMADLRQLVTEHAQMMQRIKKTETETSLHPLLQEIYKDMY
Method in brief: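 Read-out: beta-lactamase FRET fluorescence after 2 h room-temperature incubation with LiveBLAzer B/G substrate. Cells were HEK293H carrying a UAS-bla reporter for PPARd, treated at 37 C with DMSO-dissolved compounds.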

[3] = qHTS assay to identify small molecule antagonists of the peroxisome proliferator-activated receptor delta (PPARd) signaling pathway - cell viability counter screen (AID 743213); note: nearly all actives have a fitted effect of over 50% in size
Method in brief: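 HEK293H cells with the PPARd UAS-bla reporter, co-treated 17 h at 37 C with compounds and L165041 (300 nM final), were lysed with CellTiter-Glo. Luminescence indicated viable cell content.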

[4] = biological target: Peroxisome proliferator-activated receptor delta (Homo sapiens) (UniProt Q03181); assay: qHTS assay to identify small molecule antagonists of the peroxisome proliferator-activated receptor delta (PPARd) signaling pathway (AID 743215; active = well fitted inhibition curve with a large enough effect in the signal ratio in the repeat runs, not every such curve was filed as active; the % refers to the signal ratio;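 note: cells stimulated with agonist L165041 at 300 nM final during compound exposure; series mostly up to about 62 µM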)
Method in brief: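 Here, a reporter line (HEK293H, beta-lactamase under a UAS) measures PPARd signaling. Compounds are tested against agonist L165041 at 300 nM final concentration over 17 h at 37 C, with fluorescence read after substrate.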

[5] = qHTS assay to identify small molecule agonists of the farnesoid-X-receptor (FXR) signaling pathway - cell viability counter screen (AID 743218); note: nearly all actives have a fitted effect of over 45% in size
Method in brief: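 Quantitative HTS counter screen measuring ATP-based viability via CellTiter-Glo luminescence in HEK 293T cells carrying a UAS-driven beta-lactamase reporter, after 16 h compound exposure at 37 C.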

[6] = qHTS assay to identify small molecule antagonists of the farnesoid-X-receptor (FXR) signaling pathway - cell viability counter screen (AID 743221; active = well fitted cell-killing curve with a large enough effect in the repeat runs, not every such curve was filed as active; note: nearly all actives have a fitted effect of over 50% in size)
Method in brief: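 In GeneBLAzer FXR-UAS-bla HEK 293T cells stimulated with 50 uM chenodeoxycholic acid (final), compounds acted for 16 h at 37 C. Viability was assessed afterwards by CellTiter-Glo luminescence.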

[7] = biological target: Vitamin D3 receptor (Homo sapiens) (UniProt P11473); assay: qHTS assay to identify small molecule agonists of the vitamin D receptor (VDR) signaling pathway (AID 743222; calls by dose curve)
Sequence of Vitamin D3 receptor (Homo sapiens) (P11473 whole entry, looked up): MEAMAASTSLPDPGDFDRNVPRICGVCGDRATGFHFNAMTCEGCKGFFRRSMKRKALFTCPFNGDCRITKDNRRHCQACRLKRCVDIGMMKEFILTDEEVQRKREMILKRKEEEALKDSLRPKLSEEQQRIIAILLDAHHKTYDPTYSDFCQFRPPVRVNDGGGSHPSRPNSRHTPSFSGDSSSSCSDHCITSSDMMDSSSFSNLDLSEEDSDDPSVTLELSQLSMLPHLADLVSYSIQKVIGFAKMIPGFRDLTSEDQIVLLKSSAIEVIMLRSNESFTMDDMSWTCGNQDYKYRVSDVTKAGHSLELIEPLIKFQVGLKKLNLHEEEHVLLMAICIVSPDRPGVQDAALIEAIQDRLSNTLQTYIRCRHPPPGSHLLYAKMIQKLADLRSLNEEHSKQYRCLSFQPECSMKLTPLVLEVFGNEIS
Method in brief: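 Tox21 cell reporter format: VDR-bla line, 16 h compound exposure in 5% CO2 at 37C, then fluorescence intensity after 2 h with LiveBLAzer B/G FRET substrate.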

[8] = qHTS assay to identify small molecule agonists of the vitamin D receptor (VDR) signaling pathway - cell viability counter screen (AID 743224); note: series mostly up to about 63 µM; nearly all actives have a fitted effect of over 50% in size
Method in brief: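 CellTiter-Glo viability readout on VDR-bla cells, measured after 16 h of compound treatment at 37C in the same wells.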

[9] = qHTS assay to identify small molecule agonists of the NFkB signaling pathway (AID 1159509; active = well fitted curve in the direction sought with a large enough effect in the signal ratio in the repeat runs, not every such curve was filed as active; the % refers to the signal ratio; note: series mostly up to about 61 µM)
Method in brief: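 Beta-lactamase reporter assay run in quantitative high-throughput format on an NF-kB-responsive ME-180 line, with 5 hr compound treatment and a FRET-based blue/green fluorescence readout.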

[10] = qHTS assay to identify small molecule agonists of the NFkB signaling pathway - cell viability counter screen (AID 1159515; calls by dose curve; note: series mostly up to about 61 µM; nearly all actives have a fitted effect of over 55% in size)
Method in brief: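 Tox21 library compounds were tested for cytotoxicity against NFkB-bla ME-180 cells during a 5 hr exposure at 37 C. CellTiter-Glo luminescence served as the viability read-out.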

[11] = qHTS assay to identify small molecule agonists of the endoplasmic reticulum stress response signaling pathway (AID 1159516; active = well fitted activation curve with a large enough effect in the signal ratio in the repeat runs, not every such curve was filed as active; the % refers to the signal ratio)
Method in brief: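 Fluorescence at 460 and 530 nm (405 nm excitation) reports beta-lactamase from an ER stress response element in HeLa cells treated 5 hr at 37 C.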

[12] = qHTS assay to identify small molecule agonists of the endoplasmic reticulum stress response signaling pathway - cell viability counter screen (AID 1159517; calls by dose curve; note: series mostly up to about 61 µM; nearly all actives have a fitted effect of over 50% in size)
Method in brief: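 Steps: seed 1,500 ESRE-bla HeLa cells per well; incubate overnight at 37 C, 5% CO2; add compounds in DMSO for 5 hr; run FRET substrate 2 hr RT; add CellTiter-Glo, wait 30 min, read luminescence.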

[13] = qHTS assay to identify small molecule antagonists of the retinoid-related orphan receptor gamma (ROR-gamma) signaling pathway - cell viability counter screen (AID 1159520); note: nearly all actives have a fitted effect of over 50% in size
Method in brief: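 Tet-on ROR gamma CHO cells were given compounds for 2 hr, then doxycycline hyclate at 1 uM final, and incubated 16 hr at 37 C. Viability was measured as ATP content by CellTiter-Glo luminescence.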

[14] = biological target: Nuclear receptor ROR-gamma (Homo sapiens) (UniProt P51449); assay: qHTS assay to identify small molecule antagonists of the retinoid-related orphan receptor gamma (ROR-gamma) signaling pathway (AID 1159521)
Method in brief: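 CHO cells expressing RORγ under a TET-on promoter, luciferase under RORE control. Dox 1 uM final, 16 h; compounds added 2 h prior. Luminescence decrease measured.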

[15] = qHTS assay to identify small molecule agonists of the AP-1 signaling pathway - cell viability counter screen (AID 1159525; calls by dose curve; note: nearly all actives have a fitted effect of over 55% in size)
Method in brief: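 Same-well cytotoxicity counter screen of the Tox21 10K library in ME-180 cells. The readout is ATP-dependent luminescence after 5 h compound treatment. Data are normalised to DMSO and tetra n-octyl ammonium bromide controls.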

[16] = qHTS assay to identify small molecule agonists of the AP-1 signaling pathway (AID 1159526; calls by dose curve)
[17] = biological target: Bile acid receptor (Homo sapiens) (UniProt Q96RI1); assay: qHTS assay to identify small molecule antagonists of the farnesoid-X-receptor (FXR) signaling pathway (AID 743217; active = well fitted inhibition curve with a large enough effect in the signal ratio in the repeat runs, not every such curve was filed as active; the % refers to the signal ratio)
Sequence of Bile acid receptor (Homo sapiens) (Q96RI1 whole entry, looked up): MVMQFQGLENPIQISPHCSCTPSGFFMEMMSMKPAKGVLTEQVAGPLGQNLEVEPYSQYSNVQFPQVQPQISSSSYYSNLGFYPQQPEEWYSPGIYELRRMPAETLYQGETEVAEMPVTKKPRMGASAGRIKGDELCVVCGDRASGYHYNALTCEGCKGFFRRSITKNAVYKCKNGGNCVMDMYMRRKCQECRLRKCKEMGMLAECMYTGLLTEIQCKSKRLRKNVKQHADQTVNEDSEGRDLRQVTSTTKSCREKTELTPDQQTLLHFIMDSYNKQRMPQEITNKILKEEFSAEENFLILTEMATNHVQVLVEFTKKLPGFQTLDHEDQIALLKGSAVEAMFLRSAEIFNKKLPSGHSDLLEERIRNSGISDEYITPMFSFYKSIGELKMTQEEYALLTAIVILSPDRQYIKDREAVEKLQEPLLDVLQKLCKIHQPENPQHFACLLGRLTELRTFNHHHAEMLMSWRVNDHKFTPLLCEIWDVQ
Method in brief: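 Test compounds are pin-transferred onto FXR-bla HEK 293T cells, then chenodeoxycholic acid is added at 50 uM final. After 16 h at 37 °C, LiveBLAzer B/G substrate is applied for 2 h at room temperature and fluorescence read.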

[18] = biological target: Bile acid receptor (Homo sapiens) (UniProt Q96RI1); assay: qHTS assay to identify small molecule agonists of the farnesoid-X-receptor (FXR) signaling pathway (AID 743220; active = well fitted activation curve with a large enough effect in the signal ratio in the repeat runs, not every such curve was filed as active; the % refers to the signal ratio)
Method in brief: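 FXR-UAS-bla HEK 293T cells carrying a UAS-driven beta-lactamase reporter were plated for 5 h at 37C/5% CO2, then exposed to DMSO-dissolved Tox21 10K compounds for 16 h at 37C. A LiveBLAzer B/G FRET substrate was loaded for 2 h at room temperature before fluorescence reading.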

[19] = qHTS assay to identify small molecule antagonists of the vitamin D receptor (VDR) signaling pathway - cell viability counter screen (AID 743225); note: nearly all actives have a fitted effect of over 50% in size
Method in brief: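 Luminescent cell viability (CellTiter-Glo) in VDR-bla HEK 293T cells after 16 h compound exposure at 37C in the presence of 3 nM final 1-alpha,25-dihydroxy vitamin D3.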

[20] = biological target: Vitamin D3 receptor (Homo sapiens) (UniProt P11473); assay: qHTS assay to identify small molecule antagonists of the vitamin D receptor (VDR) signaling pathway (AID 743223; active = well fitted inhibition curve with a large enough effect in the signal ratio in the repeat runs, not every such curve was filed as active; the % refers to the signal ratio)
Method in brief: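 Agonist 1alpha,25-dihydroxyvitamin D3 (3 nM in well) was added with each compound to VDR-bla cells preincubated 4 h. Cells stood 16 h at 37C, then FRET substrate 2 h at room temperature; fluorescence intensity recorded.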

Measured: Potency

Cc1coc2c1CCC(C)C2 (stereo not given)
not listed: [17] | [18] | [19] | [20]
inactive: all other assays above

CN(C)CCc1ccc(O)cc1
not listed: [5] | [20]
inactive: all other assays above

CCOC(=O)NC(=S)Nc1ccccc1NC(=S)NC(=O)OCC
not listed: [8] | [17] | [18] | [19] | [20]
inactive: all other assays above

NC(=S)C(N)=S
not listed: [5] | [8] | [20]
inactive: all other assays above

CC1CCCCC1NC(=O)Nc1ccccc1 (stereo not given)
inactive: all assays above

C[N+](=O)[O-]
not listed: [17] | [18]
inactive: all other assays above

CC1(C)COP(Oc2ccccc2)OC1
not listed: [5] | [8] | [19]
inactive: all other assays above

Nc1c(Br)cc([N+](=O)[O-])cc1[N+](=O)[O-]
inactive: all assays above

COP(N)(=S)Oc1ccccc1C(=O)OC(C)C (stereo not given)
not listed: [17] | [18] | [19] | [20]
inactive: all other assays above

O=[N+]([O-])c1cc(Cl)c(Cl)c(Cl)c1
not listed: [5]
inactive: all other assays above

O=[N+]([O-])c1cccc2cccnc12
not listed: [5]
inactive: all other assays above

CC(=O)C(Cl)Cl
not listed: [7] | [20]
inactive: all other assays above

N#CCNCC#N
not listed: [17] | [18] | [20]
inactive: all other assays above

CCOc1nc(C(Cl)(Cl)Cl)ns1
not listed: [17] | [18] | [19]
inactive: all other assays above

CCCSC(=O)Cl
not listed: [5]
inactive: all other assays above

O=NN1CCCCC1
not listed: [17] | [18] | [19]
inactive: all other assays above

CCCCC(=O)Cl
not listed: [20]
inactive: all other assays above

CCC(Cl)[N+](=O)[O-] (stereo not given)
not listed: [19]
inactive: all other assays above

N#CCCC#N
inactive: all assays above

CS(=O)(=O)c1cc(C(F)(F)F)ccc1C(=O)c1cnoc1C1CC1
not listed: [17] | [18]
inactive: all other assays above

CCCCOC(=O)c1ccccc1N
inactive: all assays above

O=C(Cc1ccccc1)OCc1ccccc1
not listed: [5]
inactive: all other assays above

CNC(=O)Oc1ccc(N(C)C)c(C)c1
not listed: [5] | [7] | [8] | [19] | [20]
inactive: all other assays above

C[C@@H]1CN(C2CCC(C#N)(c3ccc(F)cc3)CC2)CC[C@]1(C(=O)O)c1ccccc1 (stereo not given in full)
not listed: [5]
inactive: all other assays above

NC1=NC(=O)C(c2ccccc2)O1 (stereo not given)
not listed: [5] | [20]
inactive: all other assays above

CN1C[C@@H](NS(=O)(=O)N(C)C)C[C@@H]2c3cccc4c3c(cn4C)C[C@H]21
not listed: [17] | [18] | [19] | [20]
inactive: all other assays above

CNC(=O)O/N=C(\C)SC
not listed: [17] | [18]
inactive: all other assays above

CC(=O)CC(c1ccc(Cl)cc1)c1c(O)c2ccccc2oc1=O (stereo not given)
not listed: [17] | [18] | [20]
inactive: all other assays above

CC(C)NCC(O)c1ccc(N)c(C#N)c1 (stereo not given)
not listed: [5] | [7] | [8] | [18] | [20]
inactive: all other assays above

CC(C)CC(N(C)C)C1(c2ccc(Cl)cc2)CCC1 (stereo not given)
inactive: all assays above

CC(=O)Nc1cc([As](=O)(O)O)ccc1O
not listed: [20]
inactive: all other assays above

CCCCN(CCCCO)N=O
not listed: [17] | [18]
inactive: all other assays above

CCOC(=O)CP(=O)(OCC)OCC
not listed: [7] | [19] | [20]
inactive: all other assays above
